The text below walks through data of PubChem BioAssay.

Active and inactive are the calls of the source.

Experiment [1] in a line: E. coli DRC41 culture turbidity changes, primary screen, E. coli filamentation inducer project, strain DRC41, OD650, 48 h (AID 1152).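 Further: E. coli MC1000 strain DRC41 lacking acrAB efflux pump and sulA.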 The conditions noted are these: E. coli DRC41 (acrAB sulA), higher = more signal, called active from +8 up or from −8 down.
Experiment [2] in a line: small-molecule binders of probe aLefty1, primary screen, biochemical, small-molecule microarray, 635/667 nm fluorescence (AID 1153).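 Further: score merges spot fluorescence with signal-to-noise ratio from the scanned slide images.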 Particulars: higher = more signal.
Experiment [3] can be described thus: PSAC antagonists in infected red cells, primary screen, cell-based, P. falciparum Indochina, OD700, 1 h (AID 1154). The conditions noted are these: P. falciparum Indochina infected RBC osmotic lysis, higher = more signal, called active from +8 up or from −8 down.
Experiment [4] in a line: PSAC antagonists in infected red cells, primary screen, cell-based, P. falciparum Indochina, OD700, 2 h (AID 1155).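 Further: lysis reports solute entry through the parasite surface anion channel PSAC; channel blockers reduce lysis of infected cells.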 Particulars: P. falciparum Indochina infected erythrocytes, osmotic lysis OD700; higher = more signal, called active from +8 up or from −8 down.
The nature of experiment [5]: osmotic lysis modulators in infected erythrocytes, primary screen, PSAC antagonist project, cell-based, P. falciparum Indochina, OD700, 3 h (AID 1156). The conditions noted are these: higher = more signal, called active from +8 up or from −8 down.
A short description of experiment [6]: PSAC antagonists in infected red cells, primary screen, cell-based, P. falciparum Indochina, OD700, 18 h (AID 1157). Particulars: P. falciparum Indochina infected erythrocytes, osmotic lysis OD700, 18 h; higher = more signal, called active from +8 up or from −8 down.
Experiment [7] in a line: modulators of S6 phosphorylation in cells, primary screen, cell-based, A549, cytoblot, luminescence, serum-stimulated (AID 1158).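 Further: serum-stimulated A549 lung adenocarcinoma cells; signal is phosphorylated S6 detected by cytoblot immunostaining with HRP secondary.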 The conditions noted are these: A549 phospho-S6 cytoblot, 5 h, higher = more signal.
Experiment [8] addresses NADPH oxidase 2 (Homo sapiens) (UniProt P04839). In words: NOX2-dependent H2O2 signal modulators, primary screen, NOX inhibitor project, cell-based, HEK293-NOX2, PMA-stimulated, Amplex Red fluorescence (AID 1159). Further: test concentration not given here. Particulars: 45 min, higher = more signal, called active from +8 up or from −8 down.
The target in experiment [9] is NADPH oxidase 4 (Homo sapiens) (UniProt Q9NPH5). Kind of experiment: NOX4-dependent H2O2 signal modulators, primary screen, NOX inhibitor project, cell-based, HEK293-NOX4, tetracycline-induced, Amplex Red fluorescence (AID 1160). Particulars: 45 min, higher = more signal, called active from +8 up or from −8 down.
Experiment [10] concerns the target NADPH oxidase 5 (Homo sapiens) (UniProt Q96PH1). In words: NOX5-dependent H2O2 signal modulators, primary screen, NOX inhibitor project, cell-based, HEK293-NOX5, Amplex Red fluorescence (AID 1161). Particulars: HEK293-NOX5, ionomycin, 45 min, higher = more signal.
Experiment [11] is described as follows: A549 cell viability effects, profiling panel, calcein-AM fluorescence, 48 h, basal (AID 1162). Further: test concentration not given here. The conditions noted are these: higher = more signal.
A short description of experiment [12]: adipocyte viability effects, profiling panel, cell-based, 3T3-L1 adipocytes, calcein-AM fluorescence, 48 h, basal (AID 1163). Further: test concentration not given here. Particulars: 3T3-L1 adipocytes viability, higher = more signal.
The nature of experiment [13]: HepG2 cell viability effects, profiling panel, calcein-AM fluorescence, 48 h, basal (AID 1164). Further: test concentration not given here. The conditions noted are these: higher = more signal.
The nature of experiment [14]: MM1S cell viability effects, profiling panel, calcein-AM fluorescence, 48 h, basal (AID 1165).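 Further: viability of MM1S multiple myeloma cells under basal unstimulated conditions; test concentration not given here.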 Particulars: higher = more signal.
The nature of experiment [15]: basal RPMI8226 viability, no added stimulus, profiling panel, cell-based, calcein-AM fluorescence, 48 h, PK04 Diversity Set (AID 1166).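 Further: cells grown under basal conditions without added stimulus; test concentration not given here.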 The conditions noted are these: RPMI8226 myeloma viability, higher = more signal.
Experiment [16] can be described thus: basal HepG2 mitochondrial membrane potential changes, profiling panel, cell-based, JC-1 fluorescence, 24 h, 100 nL compound (AID 1167). Further: test concentration not given here. The conditions noted are these: higher = more signal.
Experiment [17] can be described thus: basal 3T3-L1 adipocyte mitochondrial potential changes, profiling panel, cell-based, JC-1 fluorescence, 3T3-L1 adipocytes, 24 h, 100 nL compound (AID 1168). Further: test concentration not given here. The conditions noted are these: JC-1 mitochondrial fluorescence, higher = more signal, called active from +8 up or from −8 down.
Experiment [18] is described as follows: basal RPMI8226 mitochondrial membrane potential changes, profiling panel, cell-based, JC-1 fluorescence, 24 h, 100 nL compound (AID 1169). Further: test concentration not given here. Particulars: RPMI8226 myeloma, JC-1 mitochondrial potential fluorescence, higher = more signal.
The nature of experiment [19]: basal MM1S mitochondrial membrane potential changes, profiling panel, cell-based, JC-1 fluorescence, 24 h, 100 nL compound (AID 1170). Further: test concentration not given here. Particulars: higher = more signal.
Experiment [20] can be described thus: A549 lung cancer cell viability effects, profiling panel, resazurin fluorescence, 24 h, PK04 Diversity Set (AID 1171). Further: test concentration not given here. Particulars: higher = more signal, called active from +8 up or from −8 down. In general terms: Resazurin is reduced to fluorescent resorufin, in cell work by metabolically active cells.

Chain of NADPH oxidase 5 (Homo sapiens) (Q96PH1 whole entry, looked up): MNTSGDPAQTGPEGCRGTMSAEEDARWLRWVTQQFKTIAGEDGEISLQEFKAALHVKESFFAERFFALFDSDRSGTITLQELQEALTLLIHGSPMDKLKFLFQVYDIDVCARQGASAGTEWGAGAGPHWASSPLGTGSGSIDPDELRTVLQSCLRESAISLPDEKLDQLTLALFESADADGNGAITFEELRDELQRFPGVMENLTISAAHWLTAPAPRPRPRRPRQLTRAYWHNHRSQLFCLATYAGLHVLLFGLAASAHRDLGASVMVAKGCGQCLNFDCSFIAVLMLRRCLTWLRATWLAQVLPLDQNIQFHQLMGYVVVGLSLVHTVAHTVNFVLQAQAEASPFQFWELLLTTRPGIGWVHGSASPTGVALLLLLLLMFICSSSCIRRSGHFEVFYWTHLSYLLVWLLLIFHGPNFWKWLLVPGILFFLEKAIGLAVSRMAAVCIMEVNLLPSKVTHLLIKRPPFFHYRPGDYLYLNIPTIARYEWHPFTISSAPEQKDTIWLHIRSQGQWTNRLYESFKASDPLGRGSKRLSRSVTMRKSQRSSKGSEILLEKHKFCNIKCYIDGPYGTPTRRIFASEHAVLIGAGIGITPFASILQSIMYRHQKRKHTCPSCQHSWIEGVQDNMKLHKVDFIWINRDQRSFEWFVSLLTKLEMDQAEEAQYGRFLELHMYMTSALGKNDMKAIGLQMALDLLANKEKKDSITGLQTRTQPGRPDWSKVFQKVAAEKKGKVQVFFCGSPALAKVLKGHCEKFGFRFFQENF
Chain of NADPH oxidase 4 (Homo sapiens) (Q9NPH5 whole entry, looked up): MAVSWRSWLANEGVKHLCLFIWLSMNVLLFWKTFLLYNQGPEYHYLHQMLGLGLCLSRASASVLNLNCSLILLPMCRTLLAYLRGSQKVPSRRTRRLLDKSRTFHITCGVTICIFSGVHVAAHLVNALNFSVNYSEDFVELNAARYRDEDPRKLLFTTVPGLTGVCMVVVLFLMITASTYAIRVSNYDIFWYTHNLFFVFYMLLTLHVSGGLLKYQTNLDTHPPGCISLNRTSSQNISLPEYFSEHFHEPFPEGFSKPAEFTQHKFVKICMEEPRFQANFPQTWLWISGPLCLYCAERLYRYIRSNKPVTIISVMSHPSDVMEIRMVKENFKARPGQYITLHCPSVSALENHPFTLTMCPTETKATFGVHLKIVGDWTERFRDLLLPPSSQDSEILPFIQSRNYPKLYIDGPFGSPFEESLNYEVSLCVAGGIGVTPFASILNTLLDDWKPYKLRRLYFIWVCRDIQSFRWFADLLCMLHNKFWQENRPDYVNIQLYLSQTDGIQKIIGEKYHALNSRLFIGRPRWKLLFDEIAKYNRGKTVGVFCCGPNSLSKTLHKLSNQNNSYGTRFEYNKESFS
Chain of NADPH oxidase 2 (Homo sapiens) (P04839 whole entry, looked up): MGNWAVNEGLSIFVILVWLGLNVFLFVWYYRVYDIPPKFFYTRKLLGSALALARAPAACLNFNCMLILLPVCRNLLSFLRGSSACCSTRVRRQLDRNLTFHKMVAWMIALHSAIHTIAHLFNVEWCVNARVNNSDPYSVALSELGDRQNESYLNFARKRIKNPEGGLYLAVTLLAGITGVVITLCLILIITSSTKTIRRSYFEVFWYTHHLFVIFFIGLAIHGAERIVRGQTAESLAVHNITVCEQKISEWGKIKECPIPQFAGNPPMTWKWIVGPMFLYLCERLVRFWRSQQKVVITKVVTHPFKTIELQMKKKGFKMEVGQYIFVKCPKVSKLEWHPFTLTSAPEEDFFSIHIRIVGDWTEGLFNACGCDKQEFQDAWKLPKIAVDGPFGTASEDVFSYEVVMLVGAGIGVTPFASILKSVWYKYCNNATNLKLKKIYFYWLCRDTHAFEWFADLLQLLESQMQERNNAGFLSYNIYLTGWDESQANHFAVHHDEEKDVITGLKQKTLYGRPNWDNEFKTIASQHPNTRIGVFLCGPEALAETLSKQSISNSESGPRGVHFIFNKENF

As to `CN(C)C(=O)[C@]1(Cc2ccccc2)N=C(c2ccc(OCCCO)cc2)O[C@@H]1c1ccccc1`, the z-score in experiment [1] is -0.855 (inactive); in experiment [3], 28.8 (active); in experiment [4], 23.9 (active); in [5], -0.0356 (inactive); in experiment [6], 2.51 (inactive); in experiment [7], -0.0744. Also, the z-score in experiment [8] was 0.945 (inactive); in [9] it was -0.372 (inactive); in [10], -1.73; in experiment [11], -0.092; in experiment [12], -0.577; in experiment [13], 0.846. Also, the z-score in experiment [14] was -0.864; in [15], -1; in experiment [16] it was 0.0944; in experiment [17], 0.193 (inactive); in experiment [18], -1.11; in experiment [19], -0.192. Also, in experiment [20], the z-score is 0.747 (inactive). The composite z-score in experiment [2] was -0.13.
`CCCC=C(CCC)[C@@H](NC(=O)c1ccccc1)c1ccc(C(=O)OC)cc1`: the z-score is 0.119 (inactive) in [1]; -0.072 (inactive) in experiment [3]; 0.502 (inactive) in experiment [4]; -0.0759 (inactive) in experiment [5]; -0.289 (inactive) in experiment [6]; 3.85 in experiment [7]. The z-score was -3.83 (inactive) in experiment [8]; -3.23 (inactive) in experiment [9]; -1.45 in experiment [10]; -0.185 in experiment [11]; 0.921 in [12]; -0.535 in experiment [13]. Also, the z-score in experiment [14] was -0.355; in experiment [15], -1.08; in experiment [16], -1.59; in experiment [17], 0.131 (inactive); in experiment [18], -0.515; in experiment [19], -1.12. In addition, the z-score in experiment [20] was 0.18 (inactive). The composite z-score in [2] is 1.29.
For `CC(C)C[C@H]1NC(=O)[C@@]23C(=O)N[C@@H](Cc4ccccc4)C2[C@H](C)[C@@]2(C)O[C@H]2C3/C=C/C/C=C\CNC(=O)[C@@H]2CCCN2C1=O` (stereo not given in full), the z-score was -1.09 (inactive) in experiment [1]; 0.0869 (inactive) in experiment [3]; -0.26 (inactive) in experiment [4]; -0.875 (inactive) in experiment [5]; -0.234 (inactive) in experiment [6]; 0.0247 in [7]. Further, the z-score in experiment [8] is 0.708 (inactive); in experiment [9], 1.29 (inactive); in experiment [10], 0.968; in experiment [11] it was 0.0246; in experiment [12] it was -0.0768; in experiment [13], -0.54. In addition, the z-score in experiment [14] is -1.41; in experiment [15] it was -0.531; in experiment [16], -0.831; in experiment [17], 0.244 (inactive); in experiment [18] it was 0.868; in [19] it was -0.391. For the same compound, the z-score in experiment [20] was -0.659 (inactive). For the same compound, in experiment [2], the composite z-score is -0.0544.
As to `O=c1cccc(-c2ccccc2C(F)(F)F)o1`, the z-score is -0.934 (inactive) in [1]; 0.168 (inactive) in [3]; 0.761 (inactive) in [4]; -0.627 (inactive) in experiment [5]; 0.341 (inactive) in experiment [6]; -0.67 in [7]. Besides, the z-score is 0.409 (inactive) in [8]; 0.0518 (inactive) in experiment [9]; -0.982 in experiment [10]; -0.976 in [11]; -0.0994 in experiment [12]; 0.21 in [13]. Moreover, the z-score is 0.634 in experiment [14]; -0.475 in experiment [15]; -0.72 in experiment [16]; 0.254 (inactive) in [17]; 0.835 in experiment [18]; -1.3 in experiment [19]. For the same compound, the z-score in experiment [20] was -0.262 (inactive). For the same compound, the composite z-score in experiment [2] was 0.69.
For `C=CCOC(=O)[C@H]1[C@@H]2C(=O)O[C@@H](c3ccccc3)[C@@H](c3ccccc3)N2[C@@H](c2ccc(OCCOC(=O)[C@H]3C[C@H]4C(=O)NCC(=O)N4[C@H]3c3ccc(O)cc3)cc2)[C@]12C(=O)Nc1ccc(I)cc12`, the z-score in experiment [1] was 0.345 (inactive); in experiment [3], 2.6 (inactive); in experiment [4] it was 2.66 (inactive); in [5], 1.02 (inactive); in [6], 1.33 (inactive); in [7], 0.839. Moreover, the z-score in experiment [8] was 1.54 (inactive); in experiment [9] it was 1.5 (inactive); in experiment [10] it was 1.22; in [11], -0.362; in [12], 0.34; in [13], 1.78. In addition, the z-score in experiment [14] is 0.782; in experiment [15] it was 0.483; in [16], -1.63; in experiment [17], 0.266 (inactive); in experiment [18], -0.398; in [19], -1.43. The z-score in [20] was 0.144 (inactive). Moreover, the composite z-score in [2] worked out at 0.0359.
